Screening results from PubChem BioAssay.
KDM5B inhibitor = inhibitors of human KDM5B histone demethylase; Q9UGL1; 2.6% of 220,000 active; KDM5B demethylase, FDH-coupled NADH fluorescence (FDH is formaldehyde dehydrogenase); Potency, µM (highest dose often 57.7 µM), most hits filed as inhibitors; active = well fitted inhibition curve with a large enough effect; inconclusive = small, poorly fitted or top-dose-only effect; inactive = no such curve, though single readings can be large or run the other way; also: nearly all actives have a fitted effect of over 70% in size
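Measured: NADH fluorescence change, 30 min, RT. System: KDM5BΔAP 200 nM final, H3K4me3 peptide, α-KG, Fe(II), ascorbate, NAD⁺ plus FDH, pH 7.5 HEPES. Compounds: titrated, 10 min pre-incubation with enzyme.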
IP6K1 inhibitor = IP6K1 kinase inhibition. IP6K1 kinase, ADP-Glo luminescence, 2 h; hits give low values. activity change, % (series mostly up to about 58 µM). 0.81% of 140,000 active. AID 1645851. Q92551; in the data active = activity change below about -25%
Target sequence (Q92551 whole entry, looked up): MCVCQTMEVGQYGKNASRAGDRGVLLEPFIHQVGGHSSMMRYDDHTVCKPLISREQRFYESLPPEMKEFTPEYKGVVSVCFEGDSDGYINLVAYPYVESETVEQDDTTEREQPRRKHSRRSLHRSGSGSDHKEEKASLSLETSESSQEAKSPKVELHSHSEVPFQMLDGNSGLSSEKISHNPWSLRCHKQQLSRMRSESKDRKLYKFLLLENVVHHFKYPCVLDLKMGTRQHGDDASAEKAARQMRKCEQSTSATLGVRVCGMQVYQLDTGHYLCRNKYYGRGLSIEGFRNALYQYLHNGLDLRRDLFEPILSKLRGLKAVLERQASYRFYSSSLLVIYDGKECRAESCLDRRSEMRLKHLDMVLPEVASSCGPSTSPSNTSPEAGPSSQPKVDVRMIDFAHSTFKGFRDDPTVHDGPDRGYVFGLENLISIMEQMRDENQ
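ADP-Glo luminescence measures ADP made by human IP6K1 during a 2 h RT reaction with ATP/IP6 (mix at 1.3 mM/130 uM); top library doses 57.5 and 19.1 uM final.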
Numbers stand for hits. An excerpt weighted towards active compounds, which were near 2.8% of everything screened.

How did COc1cc(C)c(COc2ccc(C#N)cc2)cc1OC do in these assays?
KDM5B inhibitor: inactive

What do the screens show for `COc1ccc(Oc2coc3cc(OCc4ccc(C)cc4)ccc3c2=O)cc1`?
KDM5B inhibitor: inactive

How did Cn1cc(-c2cnc3[nH]cc(CC(=O)Nc4cccc(OC(F)(F)F)c4)c3c2)cn1 do in these assays?
KDM5B inhibitor: inconclusive; IP6K1 inhibitor: inactive

What do the screens show for `COC[C@@H]1CN(c2cnccn2)C[C@H]1C(=O)Nc1ccc(OC)nc1`?
KDM5B inhibitor: 25µM; IP6K1 inhibitor: inactive

Results for COc1ccc(CC(=O)N[C@H]2[C@H](O)[C@H](O)C[C@@H]2c2ccc(C(F)(F)F)nc2)cc1 ?
KDM5B inhibitor: inactive; IP6K1 inhibitor: inactive

Results for Cc1ccc(-c2csc(C(C#N)=C3CCC(C)CC3)n2)cc1 (stereo not drawn) ?
KDM5B inhibitor: inactive

What do the screens show for `O[C@H]1[C@H](NCc2cnc3ccccc3c2)[C@@H](c2ccc(N3CCOCC3)nc2)C[C@H]1O`?
KDM5B inhibitor: inactive; IP6K1 inhibitor: inactive

Results for Cc1ccc(NC(=O)CCCn2nc(C)c3c(C)n(-c4ccccc4)nc3c2=O)cc1Cl ?
KDM5B inhibitor: inactive; IP6K1 inhibitor: inactive

Results for COc1ccc(C(=O)Nc2nc3c(s2)C[C@@H]2[C@](C)(CO)[C@H](O)CC[C@@]2(C)[C@@H]3CC(=O)N2CCOCC2)cc1 ?
KDM5B inhibitor: inconclusive; IP6K1 inhibitor: inactive

How did COc1ccc(Cc2nc3nccc(-c4cc(OC)c(OC)c(OC)c4)n3n2)cc1 do in these assays?
KDM5B inhibitor: 14µM; IP6K1 inhibitor: inactive

Results for Cc1cc(C(F)(F)F)nc(CCNC(=O)C2NCCc3[nH]cnc32)n1 (stereo not drawn) ?
KDM5B inhibitor: inactive; IP6K1 inhibitor: inactive

How did COc1ccc(CC(=O)N2CCC(Nc3nccnc3OC)CC2)cc1 do in these assays?
KDM5B inhibitor: 28µM; IP6K1 inhibitor: inactive

What do the screens show for `O=C(Cc1ccsc1)N1CCC(Nc2cccnc2)C1` (stereo not drawn)?
KDM5B inhibitor: inactive; IP6K1 inhibitor: inactive

How did COc1ccc([S+](=O)([O-])c2nnn3c2nc(N2CCC(F)CC2)c2ccccc23)cc1 do in these assays?
KDM5B inhibitor: 79µM; IP6K1 inhibitor: inactive

Results for CC(C)c1ccc(CC(=O)N2CCCc3ncc(C(=O)Nc4cccc(Cl)c4)cc32)cc1 ?
KDM5B inhibitor: 28.2µM; IP6K1 inhibitor: inactive

What do the screens show for `CC1(C(=O)NCc2cccc(Cl)c2)CCc2cnc(N3CCOCC3)nc21` (stereo not drawn)?
KDM5B inhibitor: 35µM; IP6K1 inhibitor: inactive

Results for CC(C)(C)c1nc(C(=O)N2CCN(c3ncccn3)CC2)n2ccncc12 ?
KDM5B inhibitor: 79µM; IP6K1 inhibitor: inactive

What do the screens show for `Cc1n[nH]c(C)c1CNC(=O)C1CCN(c2cnn(CC3CC3)c(=O)c2)C1` (stereo not drawn)?
KDM5B inhibitor: inactive; IP6K1 inhibitor: inactive

How did COc1ccc(C(=O)NCc2nnc3ccc(-c4ccc(C)c(C)c4)nn23)cc1OC do in these assays?
KDM5B inhibitor: inactive; IP6K1 inhibitor: inactive

How did CC1CCN(c2oc(-c3cccs3)nc2S(=O)(=O)c2ccccc2)CC1 do in these assays?
KDM5B inhibitor: inconclusive; IP6K1 inhibitor: inactive

How did COc1ccc(-c2nc(SCC(=O)c3ccc(Cl)cc3)n[nH]2)cc1 do in these assays?
KDM5B inhibitor: inactive

Results for O=C([C@@H]1C[C@H](Oc2ccccc2)CN1C(=O)c1ccco1)N1CCCC1 ?
KDM5B inhibitor: inactive; IP6K1 inhibitor: inactive

Results for CN1CCN(C(=O)c2cn3cc(-c4ccc(F)cc4)sc3n2)CC1 ?
IP6K1 inhibitor: inactive

Results for CC1=C(C)CC(C(=O)N2CCc3ccccc3C2)C(C(=O)O)C1 (stereo not drawn) ?
KDM5B inhibitor: inactive

What do the screens show for `O=C1N2CCCC2CN1C1CCN(Cc2ccc(OC(F)(F)F)cc2)CC1` (stereo not drawn)?
KDM5B inhibitor: inactive; IP6K1 inhibitor: inactive

How did Cc1ccc(C)c(C(=O)N[C@@H]2CN(Cc3ccccn3)C[C@H]2CN(C)C)c1 do in these assays?
KDM5B inhibitor: inconclusive; IP6K1 inhibitor: inactive

What do the screens show for `CC(=O)Nc1cc(C(=O)NCCC2=CCCCC2)ccc1Sc1ccc(C)cc1`?
KDM5B inhibitor: inactive

How did COc1nccnc1NC1CCN(C(=O)Cc2c(C)noc2C)CC1 do in these assays?
KDM5B inhibitor: 32µM; IP6K1 inhibitor: inactive

How did CN1CCC(NC(=O)c2ccc3c(c2)n(Cc2ccc(F)cc2)c(=O)c2ccnn23)CC1 do in these assays?
KDM5B inhibitor: 28µM; IP6K1 inhibitor: inactive

Results for Cc1ccc(C(C)(C)C)cc1SC(C(N)=O)c1ccccc1 (stereo not drawn) ?
KDM5B inhibitor: inactive

How did Cc1ccc(-c2nn3c(=O)cc(CNC(=O)COc4ccc(C(C)(C)C)cc4)nc3s2)cc1 do in these assays?
KDM5B inhibitor: inactive

Results for CCc1nc2nccc(-c3ccc(Br)cc3)n2n1 ?
KDM5B inhibitor: 15.8µM; IP6K1 inhibitor: inactive

What do the screens show for `Cc1nn(-c2ccc(C(F)(F)F)cc2)c(C)c1[C@@H]1C=C[C@@H](NC(=O)c2ccc(N(C)C)cc2)C1`?
KDM5B inhibitor: 32µM; IP6K1 inhibitor: inactive

Results for CC(C)S(=O)(=O)NCC1CCCN(C(=O)c2ccc3ccccc3n2)C1 (stereo not drawn) ?
KDM5B inhibitor: inactive

Results for Cc1cc(C)c(CNC(=O)c2nc(-c3cnn(C)c3)cc3c2ccn3C)c(=O)[nH]1 ?
KDM5B inhibitor: 22µM; IP6K1 inhibitor: inactive

What do the screens show for `CN1CC2(CCCN(Cc3cc4ccccc4n(C)c3=O)C2)OC1=O` (stereo not drawn)?
KDM5B inhibitor: 22µM; IP6K1 inhibitor: inactive

What do the screens show for `Cc1c(C(=O)N(Cc2ccco2)C2CC2)[nH]c2c1C(=O)CC(C)(C)C2`?
KDM5B inhibitor: inactive

Results for O=C(CN1C(=O)CNC1=O)N[C@H](c1ccc2c(c1)CCO2)C1CC(O)C1 (stereo partly drawn) ?
KDM5B inhibitor: inactive; IP6K1 inhibitor: inactive

What do the screens show for `CCC(=O)Nc1ccc(C2(C(=O)N3CCN(c4ccccn4)CC3)CCCCC2)cc1`?
KDM5B inhibitor: inconclusive; IP6K1 inhibitor: inactive

How did Cc1noc2c(-c3cccc(O)c3)cc(-c3cccs3)nc12 do in these assays?
KDM5B inhibitor: 13µM; IP6K1 inhibitor: inactive

What do the screens show for `COCc1noc(CCNc2cc(C)nc(-c3ccccc3O)n2)n1`?
KDM5B inhibitor: 22.4µM; IP6K1 inhibitor: inactive

Results for CCn1c(=O)c2ccnn2c2ccc(C(=O)N3CCN(c4ccccc4)CC3)cc21 ?
KDM5B inhibitor: inactive; IP6K1 inhibitor: inactive

How did O=C1NCc2ccccc2CC12CCN(Cc1c(F)cccc1F)C2 (stereo not drawn) do in these assays?
KDM5B inhibitor: inactive; IP6K1 inhibitor: inactive

What do the screens show for `O=C(O)Cn1ccc2cc(OCC3CCN(C(=O)C4CCCC4)CC3)cnc21`?
KDM5B inhibitor: 35µM; IP6K1 inhibitor: inactive

What do the screens show for `Cn1nccc1OCc1cn2c(=O)n(C)cc(-c3cccc(OCc4ccccc4)c3)c2n1`?
KDM5B inhibitor: 39.8µM; IP6K1 inhibitor: inactive

What do the screens show for `COc1ccccc1-c1onc(C)c1C(=O)NCc1cccc(C)c1`?
KDM5B inhibitor: inactive; IP6K1 inhibitor: inactive

Results for Cc1ccc(CNC(=O)C2CCN(S(=O)(=O)c3cn(C)cn3)CC2)cc1 ?
KDM5B inhibitor: inactive; IP6K1 inhibitor: inactive

How did Cc1nnnn1CC(=O)NCc1cccnc1N(C)CCc1ccccn1 do in these assays?
KDM5B inhibitor: inactive; IP6K1 inhibitor: inactive

Results for C=CCNC(=O)c1ccn2nccc2c1 ?
KDM5B inhibitor: inactive; IP6K1 inhibitor: inactive
